# The sample as a whole holds a higher share of hits than the screen did.
# CHX counter: counter-screen for Shiga toxin inhibitors: cycloheximide protein synthesis inhibition | cell reporter, cycloheximide protein synthesis inhibition counterscreen | max response, % | actives 12% (n = 300,000) | AID 2314; in the data active = max response mostly above about 13%, no sharp cut-off; inactive = mostly below about 14%; note: read at 38.3 µM for the half of the compounds with a filed dose; 0% is about no effect
# Sm TGR block: blocks Schistosoma mansoni thioredoxin glutathione reductase. Q962Y6. purified TGR, DTNB reduction, TNB absorbance 405 nm. Potency, µM (doses to about 114 µM), without a hit: at the highest dose activity change, negative = inhibition, hits mostly inhibitors. actives 3% (n = 360,000). AID 485364; note: potency is the fitted concentration of half-maximal effect; % is set by controls: 0 for no effect and ±100 for the full control effect; nearly all actives have a fitted effect of over 60% in size
#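 TGR 20 nM + NADPH 100 uM (dispensed conc.), cpd preinc 15 min RT; start with NADPH (500 uM addition) then DTNB (15 mM addition). Kinetic TNB absorbance, 405 nm filter. Four-parameter Hill fit across titration.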
# LmPK inhibitor: LmPK (Leishmania mexicana) enzyme inhibition; Q27686; Potency, µM (top dose mostly 57.5 µM), for the others: at the highest dose activity change, negative = inhibition, hits mostly inhibitors; purified LmPK, Kinase-Glo ATP luminescence, 1 h; actives 0.37% (n = 290,000); AID 1721; note: potency is the fitted concentration of half-maximal effect; % is set by controls: 0 for no effect and ±100 for the full control effect
#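 Purified LmPK (0.1 nM) with 0.5 mM PEP and 0.1 mM ADP in imidazole buffer pH 7.2 with MgCl2/KCl, 1 h at room temperature. ATP formed was read by luciferase luminescence and normalized to no-enzyme and uninhibited controls.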
# TbPYK inhibitor: inhibitors of Trypanosoma brucei pyruvate kinase | TbPYK enzyme, Kinase-Glo Plus ATP luminescence, 45 min | Potency, µM (titrated, usually from 76.8 µM), without a hit: at the top dose activity, negative = inhibition, most hits filed as inhibitors | actives 0.12% (n = 410,000); note: potency is the fitted concentration of half-maximal effect; % is set by controls: 0 for no effect and ±100 for the full control effect; nearly all actives have a fitted effect of over 50% in size
#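 Luminescent Kinase-Glo Plus end-point after 45 min room-temperature reaction of T. brucei pyruvate kinase started with 130 uM ADP (final). Buffer TEA 50 mM pH 7.2 with KCl, MgCl2, BSA, Tween-20; titration-based qHTS with fitted concentration-effect curves.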
# FBPA Giardia inh: blocks Giardia fructose-bisphosphate aldolase activity | A8B2U2 | actives 0.71% (n = 290,000) | AID 2451 | purified Giardia FBPA | Potency, µM (highest dose often 59.6 µM), for inactives: at the top dose activity, negative = inhibition, actives largely listed as inhibitors; note: potency is the fitted concentration of half-maximal effect; % is set by controls: 0 for no effect and ±100 for the full control effect; nearly all actives have a fitted effect of over 55% in size
# Target sequence (A8B2U2 whole entry, looked up): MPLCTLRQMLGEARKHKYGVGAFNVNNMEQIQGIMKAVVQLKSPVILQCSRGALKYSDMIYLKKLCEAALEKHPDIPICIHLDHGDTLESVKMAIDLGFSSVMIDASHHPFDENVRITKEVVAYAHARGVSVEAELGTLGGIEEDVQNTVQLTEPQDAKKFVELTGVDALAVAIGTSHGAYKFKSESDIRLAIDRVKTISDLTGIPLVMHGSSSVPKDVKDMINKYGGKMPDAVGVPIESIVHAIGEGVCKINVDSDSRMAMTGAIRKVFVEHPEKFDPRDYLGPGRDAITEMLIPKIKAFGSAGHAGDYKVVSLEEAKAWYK
#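 40 nM FBPA preincubated 10 min at RT with compound (up to 57.5 uM final), then substrate plus GAPDH/TPI/NAD/arsenate coupling and diaphorase/resazurin added. Fluorescence read after 20 min at RT, 525/598 nm.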
# Shiga toxin inh: inhibitors of Shiga toxin in Vero cells. actives 9.2% (n = 290,000). Vero cells, Shiga toxin protein synthesis inhibition reporter. inhibition, % at 38.7 µM; in the data active = inhibition mostly above about 28%, no sharp cut-off; inactive = mostly below about 43%; note: 0% is about no effect
# The depositor's hits bear a star; ? = inconclusive; . = no result given; [ ] = dose if it differs, or a comment. Unless noted, calls come from the whole dose curve; as a rule, active = well fitted curve in the direction sought with a large enough effect; inconclusive = small, poorly fitted or top-dose-only effect, or another doubt; inactive = no such curve, though single readings can be large; an effect the other way counts as inactive or inconclusive.
SMILES,CHX counter,Sm TGR block,LmPK inhibitor,TbPYK inhibitor,FBPA Giardia inh,Shiga toxin inh
CCCCC/C=C\C/C=C\C/C=C\C=C\C1CCCC(=O)O1 (configuration not stated),.,.,.,.,1.2%,.
Cc1nn(Cc2c(F)c(F)c(F)c(F)c2F)c(C)c1NC(=O)c1cccc(COc2ccccc2Cl)c1,68.6*,-19.0%,-2.3%,-4.4%,0.8%,161.9*
Cc1nnc(SCc2c(Cl)cccc2Cl)n(N)c1=O,2.7,3.9%,6.3%,-2.5%,-0.8%,-18.9
COc1ccc(CC(=O)Nc2nc(OCCN3CCCC3=O)cnc2-c2cccc(C(F)(F)F)c2)cc1,.,.,.,4.9%,.,.
CC(C)(C)NC(=O)C(=O)N/N=C/c1ccc(F)cc1,26.1*,12.3%,-0.3%,-0.7%,5.2%,47.9*
CC1=CC(=O)C=C(C)C1=NOc1ccccc1[N+](=O)[O-],3.9,28.2µM*,-4.8%,-13.9%,-28.6%,1.8
CC(C)(C)C(=O)/C(=C/c1ccc(Cl)cc1)n1cncn1,3.4,?,2.9%,3.6%,5.3%,-12.2
CC(C)(C)Sc1ccc2nc3c(n2c1)CCCC3,14.9*,2.4%,1.4%,2.2%,?,35.0
CCC(=O)N1c2ccc(S(=O)(=O)NCc3ccccc3)cc2CC1C (configuration not stated),36.4*,0.2%,-0.2%,-1.4%,20.3%,19.0
CCN(C(=O)c1c(C)oc2ncn(CC(C)C)c(=O)c12)c1cccc(Cl)c1,.,0.7%,.,0.4%,.,.
COc1ccc(CNC(=O)c2cc3c(=O)n4cccc(C)c4nc3s2)cc1,.,-5.0%,.,0.4%,.,.
O=C(CSc1nc2c(cnn2-c2cccc(Cl)c2)c(=O)[nH]1)NCCC1=CCCCC1,.,0.5%,.,1.1%,.,.
O=C(CCc1ccccc1)Nc1nccs1,20.3*,-24.6%,7.2%,6.2%,2.1%,.
CCCCCC1(C)NC(=S)N(c2ccccc2)N1 (configuration not stated),20.2*,-11.6%,18.1%,-6.7%,-29.1%,39.2
O=C(OCc1ccc(Cl)cc1)c1ccccc1C(=O)c1ccccc1,21.4*,-12.5%,-1.1%,4.2%,.,60.2
CC(=O)Nc1ccc(SCC(CC(C)C)N2CCN(CCc3ccccc3)CCC2=O)cc1 (configuration not stated),-4.6,.,.,.,-3.2%,-8.7
COc1ccc(NC2=NCC(=O)N2Cc2cccs2)cc1,1.4,-16.2%,0.2%,14.3%,-3.6%,-14.3
CC(C)Oc1ccc(CNC(=O)c2ccc(NC(=O)c3nsc4ccccc34)cc2)cc1,.,0.7%,.,-9.5%,.,.
Cc1ccnc(SCc2ccc(C(=O)O)cc2)n1,-2.3,5.0%,-1.6%,-13.9%,-1.0%,-8.9
CC(C)COC(=O)n1ccc(C(=O)N2CCCCC2)n1,8.0,5.3%,-9.9%,-0.9%,7.4%,22.0
Cc1ccc(Nc2nc(CSc3nnc(-c4cccs4)o3)cs2)cc1,47.5*,-11.5%,2.6%,0.1%,-20.4%,74.2*
Cc1ccc(C)c(NC(=O)c2cnccn2)c1,-1.9,0.6%,3.7%,-3.9%,8.0%,.
COc1cccc(NC(=O)Cn2c(=O)ccc3cc(S(=O)(=O)N4CCC(C)CC4)ccc32)c1,.,-1.0%,.,5.2%,.,.
CCOC(=O)c1cnc2c(ccc3ccccc32)c1Nc1ccc(N(C)C)cc1,.,5.9%,.,0.6%,.,.
CCS(=O)(=O)c1cc([N+](=O)[O-])c(Sc2ccccc2NC(C)=O)s1,14.4*,2.82µM*,6.8%,-33.3%,-8.9%,33.1
SMILES,CHX counter,Sm TGR block,LmPK inhibitor,TbPYK inhibitor,FBPA Giardia inh,Shiga toxin inh
Cc1ccc(S(=O)(=O)N2CCC[C@H]2C(=O)OCC(=O)N2c3ccccc3NC(=O)C2(C)C)cc1,.,.,.,-9.2%,.,.
COc1cc(NC(=O)Nc2ccc3c(c2)OCO3)cc(OC)c1OC,11.0,12.3%,-4.2%[11.5 µM],0.6%,8.5%,44.2
CCS(=O)(=O)N1N=C(c2cccc(NS(C)(=O)=O)c2)CC1c1ccc(C)cc1 (configuration not stated),27.5*,-10.6%,-1.9%[11.5 µM],0.2%,2.5%,31.1
CCCOc1ccc(C(=O)Nc2ccc3c(c2)OCO3)cc1,48.9*,-6.6%,-12.7%,-13.7%,.,121.8*
CCCOC(=O)c1ccc(NC(=O)c2cnccn2)cc1,26.0*,4.7%,-9.9%,-4.0%,2.8%,50.8*
Cc1ccc(C(=O)OCC(=O)c2c[nH]c3ccccc23)cc1,48.1*,-8.9%,-0.4%,-1.4%,-1.9%,81.2*
Cc1cccc(N2CCN(S(=O)(=O)c3ccc4oc(=O)c5ncn(C)c5c4c3)CC2C)c1 (configuration not stated),.,-1.6%,.,-2.7%,.,.
CCc1ccc(-c2csc(NC(=O)Oc3ccccc3)n2)cc1,24.8*,-10.0%,1.3%,-8.9%,-2.5%,192.6*
Cc1cccc(NC(=O)CC2CCC2)c1,20.0*,6.9%,1.4%,-1.1%,-3.3%,12.3
CCc1cc(C(=O)NNC(=S)NC2CCCCC2)cs1,46.3*,-4.7%,-0.1%,-1.0%,.,54.3*
CCN(CC)CCN(C(=O)c1ccc(CN2CCCCC2)o1)C(C(=O)NC1CCCCC1)c1ccc(F)cc1 (configuration not stated),42.4*,9.3%,-8.0%,-4.6%,-5.8%,60.1*
COC(=O)c1oc2ccc(Cl)cc2c1N,22.3*,4.1%,-4.7%,-4.7%,-1.8%,98.7*
O=C(O)c1ccc(N/N=C/c2ccc3c(c2)OCO3)cc1,-10.6,-0.2%,10µM*,?,16.2%,-41.0
CCOC(=O)C1=C(C)N(c2ccc(C)cc2)C(=O)/C1=C\c1ccc(O)c(OC)c1,7.1,3.16µM*,?,?,?,7.9
CCOc1ccc2oc(=O)cc(CN3CCN(C(=O)c4ccc(OC)c(OC)c4)CC3)c2c1,.,-14.8%,.,4.0%,.,.
N#CCCCc1cn(-c2nc3ccccc3s2)nn1,.,.,.,7.6%,.,.
Cc1ccc(-c2csc(NC(=O)COC(=O)c3cccc(S(=O)(=O)N4CCOCC4)c3)n2)cc1,22.4*,-0.2%,-9.9%,4.1%,-9.3%,130.8*
O=C1C2C3C=CC(CO)(O3)C2C(=O)N1c1ccccc1-c1ccccc1 (configuration not stated),-4.9,0.316µM*,17.8µM*,?,-19.9%,-1.3
O=C(O)CCNc1ccc2c(c1)OCCO2,42.1*,41.0%,-8.3%,-7.3%,?,73.0*
Cc1ccc(NC(=O)c2noc(C(C)C)c2[N+](=O)[O-])cc1,55.4*,39.8µM*,1.7%,3.8%,-9.6%,78.4*
O=C(/C=C/c1ccccc1Cl)NCc1cccs1,48.3*,-18.4%,-0.4%,-5.3%,0.8%,89.3*
CCCCCC(=O)N1C[C@@H](n2cc(-c3ccc(F)cc3)nn2)[C@H](O)C[C@@H]1c1ccc(Cl)cc1,.,.,.,-10.3%,.,.
Cc1ccc(NC(=O)CCc2c(C)nn(-c3ccc(N4CCOCC4)nn3)c2C)cc1,22.6*,-6.8%,1.0%,-3.3%,17.3%,6.8

# Screens (PubChem)
